Test results from PubChem BioAssay (NCI).
About 79,000 compounds went through this panel and 15% of them were active in at least one assay; those are over-represented in the sample as a whole. Values without a mark were called inactive. Activity calls are given as the source filed them. Rule as the data show it: active = growth inhibition above about 70%; inactive = the rest.

Test: NCI Yeast Anticancer Drug Screen. Data for the rad50 strain (AID 155);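 also: 0% = growth of vehicle-only cultures of the same strain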
Conditions: S. cerevisiae rad50 strain growth inhibition; at 50.0 µM; active compounds read high
Method in brief: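 A DNA repair-deficient yeast mutant serves as the test organism; compound-induced growth inhibition is calculated against vehicle-treated cells.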

| Structure (SMILES) | growth inhibition |
| --- | --- |
| CCOC(=O)c1ccc(-n2cnc(-c3ccc([N+](=O)[O-])cc3)c2)cc1 | -4.55% |
| CCCCCC#CC(=O)OCC | 0.6% |
| CCN(CC)Cc1cc(NC(C)=O)ccc1O | -5.1% |
| Cc1ccc(N=C(C(=O)c2ccccc2)C(Nc2ccc(C)cc2)C(=O)c2ccccc2)cc1 (stereo not given) | 23.8% |
| CCCCCCCCCCCCCCCSc1ccc2ccccc2c1 | -17% |
| CCOC(=O)c1c[nH]n(Cc2ccccc2)c1=O | 12% |
| O=C(c1cccc(F)c1)c1ccccc1Cc1ccccc1 | -4.45% |
| Cc1cc(N(CCC#N)CCC#N)ccc1/C=C1\N=C(c2cc([N+](=O)[O-])ccc2Cl)N(c2cccc(Cl)c2)C1=O | -19.4% |
| CCOC(=O)C1=C(C)NC(=O)NC1c1ccc(N(C)C)cc1 (stereo not given) | 22.8% |
| CCN(c1ccccc1)S(=O)(=O)c1cc(N)ccc1C | -23.8% |
| CCOC(=O)CCCCCCCCCC[N+](CC)(CC)CC(=O)c1ccc(NC(C)=O)cc1 | -1.05% |
| CCC(=S)Nc1ccc(Cl)cc1 | -1.9% |
| c1ccc2nc3ccccc3cc2c1 | 2.7% |
| CCOC(=O)/C(C)=C/CC1=C(O)c2ccccc2C(=O)C1=O | 7.3% |
| Cc1cc2nnn(C3CCCCO3)c2cc1C (stereo not given) | 3.25% |
| O=C1OCC=C1COC1OC(CO)C(O)C(O)C1O (stereo not given) | -6.35% |
| COC1=CC(=O)C(C)=CC1=O | -2.1% |
| CC1CCC2(OC1)OC1CC3C4CCC5CC(O)CCC5(C)C4CC(=O)OC3(C)C1C2C (stereo not given) | -10.8% |
| O=C(NNC(=O)OCc1ccccc1)OCc1ccccc1 | 23.9% |
| CC1=Nc2nc3ccccc3n2C(C)(C)C1 | 14.6% |

| Structure (SMILES) | growth inhibition |
| --- | --- |
| Nc1ncc2c(n1)-c1ccccc1OC2NC1CC1 (stereo not given) | 2.5% |
| O=C(CC(=O)n1nc(-c2ccccc2)c(N=Nc2ccc([N+](=O)[O-])cc2)c1-c1ccccc1)Nc1ccc(Cl)cc1 | 35.6% |
| O=C1C(=O)N(C23CC4CC(CC(C4)C2)C3)C(=S)N1c1ccccc1 | -9.7% |
| CC1OCC2CC3(O1)OC3C(COCC1OC3COC(C)OC4(C3)OC14)O2 (stereo not given) | -7.05% |
| c1ccc(COc2ccc3c(c2)CN(Cc2ccccc2)CO3)cc1 | -21.1% |
| CNCCCCCCNc1cc(OC)cc2cccnc12 | 45% |
| Cc1ccc(S(=O)(=O)N/N=C/C(C)(c2ccccc2)c2ccccc2)cc1 | 70.9% (active) |
| O=C(NN1C(=O)C(Cl)C1c1cccc(Cl)c1)c1ccccc1O (stereo not given) | -58.4% |
| CCOC(=O)C1=C(O)C(=O)c2ccoc2C1=O | -52.9% |
| CC(CO)(CO)Nc1ncnc2ccccc12 | -4.5% |
| BrC1CCC(Br)CC1 (stereo not given) | 7.1% |
| Cc1nc2ccccc2o1 | 19.9% |
| Cc1cc(-c2ccccc2)[nH]c1-c1nccc2ccccc12 | 4.1% |
| CN1c2ccccc2Sc2cc(/C=C3/SC(=S)NC3=O)ccc21 | 1.95% |
| Cc1nc2ccc(S(=O)(=O)Nc3ccccc3Cl)cc2c(=O)n1NC(=O)CNc1ccccc1Cl | 26.4% |
| C[C@]12CCC[C@H](O)[C@H]1O2 | -6.45% |
| Cc1ccc(C)o1 | -5.3% |
| CN(C)N=Nc1ccccc1 | 38.2% |
| CC1(Br)CP(=O)(c2ccccc2)CC1Br (stereo not given) | -9.2% |
| C=C(c1ccc(OC)cc1)c1cc(C(C)(C)C)c(O)c(C(C)(C)C)c1 | -4.45% |

Test: NCI Yeast Anticancer Drug Screen. Data for the mec2-1 strain (AID 157)
Conditions: S. cerevisiae mec2-1 strain, at 50.0 µM, active compounds read high
Method in brief: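 Cells of the genetically defined mec2-1 yeast strain are incubated with test compound. Inhibition of growth is calculated against vehicle-treated controls.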

| Structure (SMILES) | growth inhibition [%] |
| --- | --- |
| CCOC(=O)c1ccc(-n2cnc(-c3ccc([N+](=O)[O-])cc3)c2)cc1 | -7.2 |
| CCCCCC#CC(=O)OCC | -0.9 |
| CCN(CC)Cc1cc(NC(C)=O)ccc1O | -13.7 |
| Cc1ccc(N=C(C(=O)c2ccccc2)C(Nc2ccc(C)cc2)C(=O)c2ccccc2)cc1 (stereo not given) | 3.25 |
| CCCCCCCCCCCCCCCSc1ccc2ccccc2c1 | 1.35 |
| CCOC(=O)c1c[nH]n(Cc2ccccc2)c1=O | 13.4 |
| O=C(c1cccc(F)c1)c1ccccc1Cc1ccccc1 | 4.2 |
| Cc1cc(N(CCC#N)CCC#N)ccc1/C=C1\N=C(c2cc([N+](=O)[O-])ccc2Cl)N(c2cccc(Cl)c2)C1=O | -20.2 |
| CCOC(=O)C1=C(C)NC(=O)NC1c1ccc(N(C)C)cc1 (stereo not given) | -4.05 |
| CCN(c1ccccc1)S(=O)(=O)c1cc(N)ccc1C | -10.7 |
| CCOC(=O)CCCCCCCCCC[N+](CC)(CC)CC(=O)c1ccc(NC(C)=O)cc1 | -2.35 |
| CCC(=S)Nc1ccc(Cl)cc1 | -44.6 |
| c1ccc2nc3ccccc3cc2c1 | 19.6 |
| CCOC(=O)/C(C)=C/CC1=C(O)c2ccccc2C(=O)C1=O | 23.7 |
| Cc1cc2nnn(C3CCCCO3)c2cc1C (stereo not given) | -12.9 |
| O=C1OCC=C1COC1OC(CO)C(O)C(O)C1O (stereo not given) | 3.55 |
| COC1=CC(=O)C(C)=CC1=O | 2.65 |
| CC1CCC2(OC1)OC1CC3C4CCC5CC(O)CCC5(C)C4CC(=O)OC3(C)C1C2C (stereo not given) | -23.6 |
| O=C(NNC(=O)OCc1ccccc1)OCc1ccccc1 | -2.75 |
| CC1=Nc2nc3ccccc3n2C(C)(C)C1 | 18.8 |

| Structure (SMILES) | growth inhibition [%] |
| --- | --- |
| Nc1ncc2c(n1)-c1ccccc1OC2NC1CC1 (stereo not given) | 12.1 |
| O=C(CC(=O)n1nc(-c2ccccc2)c(N=Nc2ccc([N+](=O)[O-])cc2)c1-c1ccccc1)Nc1ccc(Cl)cc1 | 3.1 |
| O=C1C(=O)N(C23CC4CC(CC(C4)C2)C3)C(=S)N1c1ccccc1 | -20.6 |
| CC1OCC2CC3(O1)OC3C(COCC1OC3COC(C)OC4(C3)OC14)O2 (stereo not given) | -25.3 |
| c1ccc(COc2ccc3c(c2)CN(Cc2ccccc2)CO3)cc1 | -28.9 |
| CNCCCCCCNc1cc(OC)cc2cccnc12 | 18.7 |
| Cc1ccc(S(=O)(=O)N/N=C/C(C)(c2ccccc2)c2ccccc2)cc1 | 52 |
| O=C(NN1C(=O)C(Cl)C1c1cccc(Cl)c1)c1ccccc1O (stereo not given) | -29.2 |
| CCOC(=O)C1=C(O)C(=O)c2ccoc2C1=O | -35.2 |
| CC(CO)(CO)Nc1ncnc2ccccc12 | -12 |
| BrC1CCC(Br)CC1 (stereo not given) | -11.1 |
| Cc1nc2ccccc2o1 | 39.5 |
| Cc1cc(-c2ccccc2)[nH]c1-c1nccc2ccccc12 | 8 |
| CN1c2ccccc2Sc2cc(/C=C3/SC(=S)NC3=O)ccc21 | 4.6 |
| Cc1nc2ccc(S(=O)(=O)Nc3ccccc3Cl)cc2c(=O)n1NC(=O)CNc1ccccc1Cl | 0.2 |
| C[C@]12CCC[C@H](O)[C@H]1O2 | 3.25 |
| Cc1ccc(C)o1 | 5.5 |
| CN(C)N=Nc1ccccc1 | -14.2 |
| CC1(Br)CP(=O)(c2ccccc2)CC1Br (stereo not given) | -11.9 |
| C=C(c1ccc(OC)cc1)c1cc(C(C)(C)C)c(O)c(C(C)(C)C)c1 | -1.75 |
